What was measured:
Format in all cases: functional
Plasmodium falciparum [1] = assay: GSK_TCMDC: Inhibition of Plasmodium falciparum 3D7 in whole red blood cells, using parasite LDH activity as an index of growth. Test compounds present at 2uM
Plasmodium falciparum [2] = assay: GSK_TCMDC: Inhibition of Plasmodium falciparum Dd2 in whole red blood cells, using parasite LDH activity as an index of growth. Test compounds present at 2uM
HepG2 = assay: GSK_TCMDC: Percent inhibition of human HepG2 cell line. Test compounds present at 10uM.

Row | Structure (SMILES) | Inhibition (Plasmodium falciparum [1]) [%] | Inhibition (Plasmodium falciparum [2]) [%] | Inhibition (HepG2) [%]
1 | COc1ccc(CN(C)CCCOc2ccc(NC(=O)c3cccc4c(=O)c5cccc(C)c5[nH]c34)cc2)cc1OC | 96 | 62 | 3
2 | Br.O=C(CNc1ccncc1)c1c[nH]c2ccccc12 | 90 | 62 | 31
3 | Cc1cccc2nc(-c3cccc(-c4cccc(CNCCNC(=O)c5ccnn5C)c4)c3)[nH]c12.O=C(O)C(F)(F)F | 100 | 71 | 26
4 | CCN(CCO)CCc1cccc(Nc2nccc(-c3c(-c4ccc(NC(=O)C(C)(C)C)cc4)nn4ccccc34)n2)c1.Cl | 100 | 96 | 62
5 | COc1ccc(CNC2CCN(C)CC2)cc1-c1ccc(S(=O)(=O)NCc2ccccc2)c(F)c1.O=C(O)C(F)(F)F | 100 | 97 | 53
6 | Br.N=C1c2ccccc2CN1CC(=O)c1ccc(Cl)c(Cl)c1 | 98 | 16 | 1
7 | CCOc1cc(C(=O)Nc2cccnc2)ccc1-c1nc2cc(Cl)c(Cl)cc2[nH]1 | 100 | 70 | 9
8 | COC[C@H]1CCCN1Cc1ccc(-c2ccc(-c3nc4ccccc4[nH]3)s2)cc1 | 95 | 58 | 18
9 | O=[N+]([O-])c1ccc(Nc2nc(NCc3ccccc3)nc(N/N=C/c3ccccc3[N+](=O)[O-])n2)cc1 | 100 | 99 | 18
10 | COc1ccc2nccc([C@@H](O)CN3CCC(NCc4cc5ccccc5[nH]4)CC3)c2c1.CS(=O)(=O)O | 92 | 41 | 75
